Inconclusive results are not listed. Activity calls are given as the source filed them. Unless noted, the call rests on the fitted dose curve; in most records, active means well fitted curve in the direction sought with a large enough effect in the repeat runs; inconclusive means weak or mixed curves; inactive means no such curve, though single readings can be large; an effect the other way counts as inactive or inconclusive.
What was measured:
[1] = qHTS assay to identify small molecule agonists of the sonic hedgehog signaling (Shh) pathway (AID 1259368; calls by dose curve;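 further: NIH/3T3-derived 3T3Gli1-Luc cells carrying a stable Gli1-driven firefly luciferase reporter; series mostly up to about 92 µM; nearly all actives have a fitted effect of over 15% in size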)
In short: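 3T3Gli1-Luc (NIH/3T3 clone, stable Gli1-Luc); 4 hr pre-incubation, then cpd in DMSO 24 hr, 37 C/5% CO2; luciferase reagent 30 min RT; luminescence.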

[2] = qHTS assay to identify small molecule antagonists of the sonic hedgehog signaling (Shh) pathway (AID 1259369; calls by dose curve; further: nearly all actives have a fitted effect of over 45% in size)
In short: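 3T3Gli1-Luc, conditioned-medium-stimulated, 24hr cpd, 37C/5% CO2; Gli1-driven firefly Luc luminescence after 30min RT with luciferase reagent. Cells plated 4hr before cpd.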

[3] = biological target: Estrogen receptor beta (Homo sapiens) (UniProt Q92731); assay: qHTS assay to identify small molecule agonists of the estrogen receptor beta (ER-beta) signaling pathway (AID 1259377; active means well fitted activation curve with a large enough effect in the signal ratio in the repeat runs, not every such curve was filed as active; the % refers to the signal ratio)
In short: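 In HEK293T cells bearing a UAS-beta-lactamase reporter under ER-beta control, DMSO-delivered compounds were incubated for 16 hr at 37C. Activity was detected as fluorescence 2 hours after LiveBLAzer B/G FRET substrate addition.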

[4] = biological target: Estrogen receptor beta (Homo sapiens) (UniProt Q92731); assay: qHTS assay to identify small molecule antagonists of the estrogen receptor beta (ER-beta) signaling pathway (AID 1259378; active means well fitted inhibition curve with a large enough effect in the signal ratio in the repeat runs, not every such curve was filed as active; the % refers to the signal ratio)
In short: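 ER-beta-UAS-bla HEK293T cells in 2% charcoal-stripped FBS medium treated with compound plus 1nM final 17-beta-estradiol for 16 hr at 37C. Beta-lactamase reporter read by FRET substrate fluorescence after 2 hours at room temperature.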

[5] = qHTS assay to identify small molecule agonists of the androgen receptor (AR) signaling pathway in the presence of an antagonist - cell viability counter screen (AID 1259379);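 further: MDA-kb2 human breast cancer cells carrying an MMTV luciferase reporter; series mostly up to about 92 µM; nearly all actives have a fitted effect of over 25% in size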
In short: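 Cells: MDA-kb2 (MMTV-luc, AR and GR elements), 3,000/well, 5 hr settle. Added: nilutamide 3.0uM final, then compounds (15 conc.). Incubation: 16 hr, 37C, no CO2. Read-out: CellTiter-Fluor, 1 hr, fluorescence.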

[6] = qHTS assay to identify small molecule agonists of the estrogen receptor beta (ER-beta) signaling pathway - cell viability counter screen (AID 1259380); further: nearly all actives have a fitted effect of over 30% in size
In short: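 HEK293T ER-beta-UAS-bla; 2% CS-FBS; 6 hr pre-plate, 16 hr cpd at 37C/5% CO2; LiveBLAzer read first, then CellTiter-Glo 30 min RT, luminescence.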

[7] = qHTS assay to identify small molecule antagonists of the estrogen receptor beta (ER-beta) signaling pathway - cell viability counter screen (AID 1259382); further: series mostly up to about 92 µM; nearly all actives have a fitted effect of over 55% in size
In short: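 Cells: ER-beta-UAS-bla HEK293T, 2,000/well, 2% CS-FBS, 6 hr settle. Cpd + E2 (1nM final), 16 hr, 37C/5% CO2. Bla FRET substrate 2 hr RT, then CellTiter-Glo 30 min RT, luminescence.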

[8] = biological target: Estrogen receptor (Homo sapiens) (UniProt P03372); assay: qHTS assay to identify small molecule agonists of the estrogen receptor alpha (ER-alpha) signaling pathway in the presence of an antagonist (AID 1259383; calls by dose curve; further: top concentration of the series differs between compounds; nearly all actives have a fitted effect of over 15% in size)
In short: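 VM7Luc4E2, endog. ER-alpha + 4×ERE-luc; charcoal-stripped FBS, phenol red-free, 5 d; 24hr plating; +10.0nM ICI-182,780 (final); cpds 15 conc, 22hr, 37C/5% CO2; ONE-Glo luminescence.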

[9] = qHTS assay to identify small molecule agonists or antagonists of the thyroid stimulating hormone receptor (TSHR) signaling pathway - wild type cell line counter screen (AID 1259384; calls by dose curve)
In short: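 Wild-type Hek293 cells, 800/well, 18 h at 37C, then compound with Ro20-1724 for 30 min RT. cAMP by HTRF (cAMP-d2/anti-cAMP cryptate), 1 h RT, fluorescence read. 15 concentrations, triplicates.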

[10] = biological target: Thyrotropin receptor (Homo sapiens) (UniProt P16473); assay: qHTS assay to identify small molecule antagonists of the thyroid stimulating hormone receptor (TSHR) signaling pathway (AID 1259385; calls by dose curve; further: nearly all actives have a fitted effect of over 20% in size)
In short: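 TSHR-HEK293 cells (800/well) plated 18 h, then compounds with Ro20-1724 and TSH at 1.5 ng/mL final, 30 min at room temperature. cAMP quantified by HTRF (cAMP-d2/anti-cAMP-cryptate, 1 h); 15 concentrations in triplicate.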

[11] = qHTS assay to identify small molecule agonists of the estrogen receptor alpha (ER-alpha) signaling pathway in the presence of an antagonist - cell viability counter screen (AID 1259386);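 further: series mostly up to about 92 µM; cells exposed to compounds for 22 h at 37 °C before the viability read; nearly all actives have a fitted effect of over 30% in size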
In short: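 VM7Luc4E2, stripped-serum pre-culture 5 d; 24hr plating; +ICI-182,780 10.0nM final; cpds 15 conc, 22hr, 37C/5% CO2; CellTiter-Fluor added at 21hr, fluorescence 1hr later.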

[12] = qHTS assay to identify small molecule agonists of the progesterone receptor (PR) signaling pathway - cell viability counter screen (AID 1346799; calls by dose curve; further: nearly all actives have a fitted effect of over 45% in size)
In short: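 Cytotoxicity in PR-bla HEK293T cells: 16 h compound, 37C; CellTiter-Glo added post-FRET read; luminescence after 30 min RT.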

[13] = qHTS assay to identify small molecule agonists of the TGF-beta/Smad signaling pathway - cell viability counter screen (AID 1346829); further: top concentration of the series differs between compounds; nearly all actives have a fitted effect of over 45% in size
In short: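 In parallel with the Smad reporter read, viability of HEK 293T cells stably carrying SBE-bla is quantified by ATP luminescence following 5 hr compound treatment.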

[14] = qHTS assay to identify small molecule agonists of the TGF-beta/Smad signaling pathway (AID 1346859; active means well fitted activation curve with a large enough effect in the signal ratio in the repeat runs, not every such curve was filed as active; the % refers to the signal ratio; further: series mostly up to about 77 µM)
In short: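 Stable Smad binding element-beta-lactamase HEK 293T cells; 5 hr compound exposure at 37 C under 5% CO2; 2 hr room-temperature substrate step; fluorescence excited at 405 nm, collected at 460 nm and 530 nm.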

[15] = biological target: Thyrotropin-releasing hormone receptor (Homo sapiens) (UniProt P34981); assay: qHTS assay to identify small molecule antagonists of the thyrotropin-releasing hormone receptor (TRHR) signaling pathway (AID 1346877; active means well fitted inhibition curve with a large enough effect in the repeat runs, not every such curve was filed as active; further: series mostly up to about 51 µM)
In short: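 Intracellular calcium fluorescence, read kinetically every second over 3 min, reports TRH-evoked signalling in HEK293 cells carrying TRHR. Test compounds were added 5 min ahead of a 1 nM TRH challenge.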

[16] = biological target: Progesterone receptor (Homo sapiens) (UniProt P06401); assay: qHTS assay to identify small molecule antagonists of the progesterone receptor (PR) signaling pathway (AID 1346795; active means well fitted inhibition curve with a large enough effect in the signal ratio in the repeat runs, not every such curve was filed as active; the % refers to the signal ratio)
In short: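 Inhibition of R5020-induced (1 nM final) beta-lactamase reporter signal in PR-UAS-bla HEK293T cells was scored by FRET fluorescence after overnight (16 hr) compound treatment.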

[17] = qHTS assay to identify small molecule antagonists of the progesterone receptor (PR) signaling pathway - cell viability counter screen (AID 1346798); further: series mostly up to about 92 µM; nearly all actives have a fitted effect of over 50% in size
In short: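 ATP content as viability readout: CellTiter-Glo luminescence, 30 min room temperature, in PR-UAS-bla HEK293T cells after 16 hr compound/R5020 treatment at 37C and 5% CO2.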

[18] = qHTS assay to identify small molecule antagonists of the TGF-beta/Smad signaling pathway - cell viability counter screen (AID 1346824); further: nearly all actives have a fitted effect of over 50% in size
In short: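 SBE-bla HEK 293T cells, incubated overnight, then compound plus 0.25 ng/mL TGF-beta1 (stock added) for 5 hr at 37 C. Viability was read in the same wells by CellTiter-Glo luminescence after 30 min at room temperature.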

[19] = biological target: Progesterone receptor (Homo sapiens) (UniProt P06401); assay: qHTS assay to identify small molecule agonists of the progesterone receptor (PR) signaling pathway (AID 1346784; calls by dose curve; further: nearly all actives have a fitted effect of over 30% in size)
In short: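 Using charcoal-stripped serum (2%) to limit endogenous steroids, PR-UAS-bla HEK 293T cells received compounds for 16 hr at 37C after 6 hr plating; beta-lactamase FRET fluorescence was recorded following 2 hr substrate loading at room temperature.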
On the % scale 0 is the no-effect control and ±100 the full control effect.

Chain of Progesterone receptor (Homo sapiens) (P06401 whole entry, looked up): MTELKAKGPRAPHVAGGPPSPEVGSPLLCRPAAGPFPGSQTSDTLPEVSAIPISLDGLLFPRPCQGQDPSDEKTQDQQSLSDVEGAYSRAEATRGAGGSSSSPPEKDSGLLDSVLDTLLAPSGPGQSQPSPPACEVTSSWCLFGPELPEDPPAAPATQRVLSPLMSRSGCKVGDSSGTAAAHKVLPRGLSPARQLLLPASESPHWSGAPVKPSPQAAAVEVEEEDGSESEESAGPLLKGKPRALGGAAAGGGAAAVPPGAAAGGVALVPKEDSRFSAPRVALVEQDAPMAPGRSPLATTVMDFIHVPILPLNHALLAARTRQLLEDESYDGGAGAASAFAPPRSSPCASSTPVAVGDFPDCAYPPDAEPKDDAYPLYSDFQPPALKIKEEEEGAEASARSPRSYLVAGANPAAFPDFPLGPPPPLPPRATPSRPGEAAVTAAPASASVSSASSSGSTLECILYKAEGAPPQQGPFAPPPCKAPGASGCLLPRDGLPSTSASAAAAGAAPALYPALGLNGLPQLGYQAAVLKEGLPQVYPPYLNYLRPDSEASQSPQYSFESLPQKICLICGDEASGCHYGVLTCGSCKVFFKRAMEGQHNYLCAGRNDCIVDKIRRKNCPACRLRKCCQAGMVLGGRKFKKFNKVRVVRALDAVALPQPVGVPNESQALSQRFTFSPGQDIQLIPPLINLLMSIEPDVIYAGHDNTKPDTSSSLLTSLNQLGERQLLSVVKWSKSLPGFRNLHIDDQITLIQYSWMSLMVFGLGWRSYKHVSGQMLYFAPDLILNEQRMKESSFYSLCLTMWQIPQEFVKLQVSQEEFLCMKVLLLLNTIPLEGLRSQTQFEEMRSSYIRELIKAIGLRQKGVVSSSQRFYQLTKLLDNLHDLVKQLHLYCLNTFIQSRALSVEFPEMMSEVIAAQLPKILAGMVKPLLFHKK
Chain of Estrogen receptor (Homo sapiens) (P03372 whole entry, looked up): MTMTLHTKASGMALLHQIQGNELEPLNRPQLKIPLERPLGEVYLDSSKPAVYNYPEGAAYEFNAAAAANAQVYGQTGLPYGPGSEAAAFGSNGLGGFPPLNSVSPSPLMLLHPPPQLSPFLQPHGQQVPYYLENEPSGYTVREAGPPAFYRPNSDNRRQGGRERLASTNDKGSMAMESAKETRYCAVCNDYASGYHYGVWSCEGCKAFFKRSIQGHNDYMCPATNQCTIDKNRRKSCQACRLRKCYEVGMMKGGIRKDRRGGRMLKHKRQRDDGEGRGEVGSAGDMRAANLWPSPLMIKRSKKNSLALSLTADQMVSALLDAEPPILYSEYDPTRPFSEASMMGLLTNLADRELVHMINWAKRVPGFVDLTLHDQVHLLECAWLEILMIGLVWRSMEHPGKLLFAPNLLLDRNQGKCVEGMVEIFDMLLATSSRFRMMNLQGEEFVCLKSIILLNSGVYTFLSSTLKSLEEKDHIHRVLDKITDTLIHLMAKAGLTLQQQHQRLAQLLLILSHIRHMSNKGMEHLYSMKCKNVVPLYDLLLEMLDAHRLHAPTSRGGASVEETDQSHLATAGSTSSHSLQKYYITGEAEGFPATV
Chain of Thyrotropin receptor (Homo sapiens) (P16473 whole entry, looked up): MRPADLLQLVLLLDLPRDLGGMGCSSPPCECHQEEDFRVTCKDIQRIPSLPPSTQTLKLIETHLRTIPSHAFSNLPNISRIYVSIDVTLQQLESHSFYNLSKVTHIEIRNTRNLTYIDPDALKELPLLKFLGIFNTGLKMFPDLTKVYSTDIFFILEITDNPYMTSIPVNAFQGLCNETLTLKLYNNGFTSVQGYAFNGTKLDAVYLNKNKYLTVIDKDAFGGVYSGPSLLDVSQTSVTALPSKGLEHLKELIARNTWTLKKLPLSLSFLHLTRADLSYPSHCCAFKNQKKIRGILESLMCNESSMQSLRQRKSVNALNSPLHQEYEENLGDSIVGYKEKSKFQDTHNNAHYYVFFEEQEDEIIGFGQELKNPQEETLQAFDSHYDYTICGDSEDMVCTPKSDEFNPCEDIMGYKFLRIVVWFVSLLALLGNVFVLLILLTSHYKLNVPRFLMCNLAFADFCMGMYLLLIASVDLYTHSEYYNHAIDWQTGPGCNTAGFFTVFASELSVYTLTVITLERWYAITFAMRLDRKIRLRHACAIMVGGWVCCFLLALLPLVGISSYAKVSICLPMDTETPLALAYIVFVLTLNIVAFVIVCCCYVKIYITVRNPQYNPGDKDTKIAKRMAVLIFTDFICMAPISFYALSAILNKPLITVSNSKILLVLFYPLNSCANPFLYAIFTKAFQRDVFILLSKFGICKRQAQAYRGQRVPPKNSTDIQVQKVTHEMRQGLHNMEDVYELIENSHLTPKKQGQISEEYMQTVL
Chain of Estrogen receptor beta (Homo sapiens) (Q92731 whole entry, looked up): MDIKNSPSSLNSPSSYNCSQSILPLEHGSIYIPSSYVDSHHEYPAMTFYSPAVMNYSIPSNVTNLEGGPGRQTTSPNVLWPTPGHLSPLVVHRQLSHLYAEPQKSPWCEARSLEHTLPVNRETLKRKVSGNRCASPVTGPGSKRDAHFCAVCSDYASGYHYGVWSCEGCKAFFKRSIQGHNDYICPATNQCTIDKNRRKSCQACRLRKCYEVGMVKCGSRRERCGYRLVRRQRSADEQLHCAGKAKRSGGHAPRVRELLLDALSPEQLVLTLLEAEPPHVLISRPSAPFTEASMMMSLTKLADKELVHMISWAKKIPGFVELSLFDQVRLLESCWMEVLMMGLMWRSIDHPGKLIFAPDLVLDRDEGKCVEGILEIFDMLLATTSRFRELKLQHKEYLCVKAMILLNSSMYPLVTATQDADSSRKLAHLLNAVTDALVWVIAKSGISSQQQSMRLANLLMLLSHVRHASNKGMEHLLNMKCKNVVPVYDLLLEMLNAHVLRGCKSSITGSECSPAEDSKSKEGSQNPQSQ
Chain of Thyrotropin-releasing hormone receptor (Homo sapiens) (P34981 whole entry, looked up): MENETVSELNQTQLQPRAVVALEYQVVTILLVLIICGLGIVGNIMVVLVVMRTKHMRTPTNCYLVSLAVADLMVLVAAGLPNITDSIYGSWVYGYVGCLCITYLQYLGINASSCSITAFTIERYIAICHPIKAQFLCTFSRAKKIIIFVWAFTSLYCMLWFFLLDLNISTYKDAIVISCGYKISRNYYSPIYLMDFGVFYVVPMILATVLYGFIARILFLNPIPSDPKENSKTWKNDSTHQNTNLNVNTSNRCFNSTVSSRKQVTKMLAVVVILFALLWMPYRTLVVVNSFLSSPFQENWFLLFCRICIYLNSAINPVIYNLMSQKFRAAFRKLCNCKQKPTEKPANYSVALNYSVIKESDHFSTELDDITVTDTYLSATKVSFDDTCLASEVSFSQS

CO[Si](C)(C)OC
inactive: Potency [1] | Potency [2] | outcome [3] | Potency [4] | Potency [5] | Potency [6] | outcome [7] | Potency [8] | outcome [9] | Potency [10] | Potency [11] | Potency [12] | outcome [13] | outcome [14] | outcome [15]

Cc1cc(NS(=O)(=O)c2ccc(N)cc2)nc(C)n1
inactive: Potency [1] | Potency [2] | outcome [3] | Potency [4] | Potency [5] | Potency [6] | Potency [8] | outcome [9] | Potency [10] | Potency [11] | Potency [16] | Potency [17] | Potency [12] | outcome [18] | outcome [13] | outcome [14] | outcome [15]

O=CCCc1ccccc1
inactive: Potency [1] | Potency [2] | outcome [3] | Potency [4] | Potency [5] | Potency [6] | outcome [7] | Potency [11] | Potency [16] | Potency [12] | outcome [18] | outcome [13] | outcome [14]

Cc1ccc(C)c(N)c1
inactive: Potency [1] | Potency [2] | outcome [3] | Potency [4] | Potency [5] | Potency [6] | outcome [7] | Potency [8] | outcome [9] | Potency [10] | Potency [11] | Potency [17] | Potency [12] | outcome [18] | outcome [13] | outcome [14] | outcome [15]

COc1cc(Cl)ccc1Cl
inactive: Potency [1] | Potency [2] | outcome [3] | Potency [4] | Potency [5] | Potency [6] | outcome [7] | outcome [9] | Potency [10] | Potency [11] | Potency [16] | Potency [17] | Potency [12] | outcome [18] | outcome [14] | outcome [15]

O=c1oc2c(O)c(O)cc3c(=O)oc4c(O)c(O)cc1c4c23
inactive: activity change [1] -1.7% [at 18.9 µM, stronger effect = higher value] | activity change, negative = inhibition [2] 14.9% [at 19 µM] | activation [3] 0.261% [at 19 µM] | activity, negative = inhibition [4] -0.396% [at 19 µM] | activity change, negative = cytotoxicity [5] -4.09% [at 19 µM] | activity change, negative = cytotoxicity [6] 7.11% [at 19 µM] | activity change, negative = cytotoxicity [7] -1.21% [at 19 µM] | activation [8] -0.711% [at 19 µM] | activity change, negative = cytotoxicity [11] -2.74% [at 19 µM] | activation [19] -0.0631% [at 19 µM] | Potency [17] | activity change, negative = cytotoxicity [12] -1.25% [at 19 µM] | viability change, negative = cytotoxic [18] -7.88% [at 15.8 µM] | activity change, negative = cytotoxicity [13] 10.9% [at 15.8 µM] | activation [14] 5.13% [at 15.8 µM] | activity, negative = inhibition [15] 1.88% [at 10.5 µM]

CCOC(=O)C1CC(=O)C(=C(O)C2CC2)C(=O)C1 (stereo not given)
inactive: Potency [1] | Potency [2] | outcome [3] | Potency [4] | Potency [5] | outcome [7] | Potency [8] | outcome [9] | Potency [10] | Potency [11] | Potency [19] | Potency [17] | Potency [12] | outcome [18] | outcome [14] | outcome [15]

Source: PubChem BioAssay (Tox21)
